Experimental data: ChEMBL document CHEMBL1961873, “Compounds: GSK PKIS; Assays: Nanosyn kinase panel” (2012)

Assays:
[1] = biological target: Tyrosine-protein kinase Fer (Homo sapiens) (UniProt P16591); conditions: at 1 µM
[2] = biological target: Tyrosine-protein kinase Fes/Fps (Homo sapiens) (UniProt P07332); conditions: at 0.1 µM
[3] = biological target: Tyrosine-protein kinase Fes/Fps (Homo sapiens) (UniProt P07332); conditions: at 1 µM
[4] = biological target: Fibroblast growth factor receptor 1 (Homo sapiens) (UniProt P11362); conditions: at 0.1 µM
Sequence of Fibroblast growth factor receptor 1 (Homo sapiens) (P11362 22-822 limits assumed): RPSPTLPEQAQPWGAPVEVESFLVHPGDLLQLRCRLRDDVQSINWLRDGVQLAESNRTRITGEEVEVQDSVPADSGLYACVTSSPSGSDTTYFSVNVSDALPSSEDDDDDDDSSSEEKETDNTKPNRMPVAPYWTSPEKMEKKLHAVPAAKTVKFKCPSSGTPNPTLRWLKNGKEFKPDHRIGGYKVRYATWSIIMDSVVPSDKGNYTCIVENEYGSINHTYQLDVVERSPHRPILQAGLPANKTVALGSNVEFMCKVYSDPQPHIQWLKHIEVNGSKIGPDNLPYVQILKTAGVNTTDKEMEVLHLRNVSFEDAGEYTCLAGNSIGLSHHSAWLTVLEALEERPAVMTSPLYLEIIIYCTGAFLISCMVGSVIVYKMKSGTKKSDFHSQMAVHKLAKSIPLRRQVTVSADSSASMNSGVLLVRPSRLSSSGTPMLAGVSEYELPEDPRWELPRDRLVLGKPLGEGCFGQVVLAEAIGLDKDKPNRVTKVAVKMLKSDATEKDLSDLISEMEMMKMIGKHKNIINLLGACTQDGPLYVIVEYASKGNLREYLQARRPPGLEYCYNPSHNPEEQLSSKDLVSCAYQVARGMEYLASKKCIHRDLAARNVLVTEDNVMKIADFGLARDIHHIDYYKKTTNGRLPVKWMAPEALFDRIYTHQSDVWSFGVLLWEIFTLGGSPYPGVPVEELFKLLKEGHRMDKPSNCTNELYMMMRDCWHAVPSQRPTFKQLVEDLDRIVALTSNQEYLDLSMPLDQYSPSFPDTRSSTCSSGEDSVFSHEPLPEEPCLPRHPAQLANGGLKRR

[5] = biological target: Fibroblast growth factor receptor 1 (Homo sapiens) (UniProt P11362); conditions: at 1 µM
[6] = biological target: Fibroblast growth factor receptor 2 (Homo sapiens) (UniProt P21802); conditions: at 0.1 µM
[7] = biological target: Fibroblast growth factor receptor 2 (Homo sapiens) (UniProt P21802); conditions: at 1 µM
[8] = biological target: Fibroblast growth factor receptor 3 (Homo sapiens) (UniProt P22607); conditions: at 0.1 µM
Sequence of Fibroblast growth factor receptor 3 (Homo sapiens) (P22607 23-806 limits assumed): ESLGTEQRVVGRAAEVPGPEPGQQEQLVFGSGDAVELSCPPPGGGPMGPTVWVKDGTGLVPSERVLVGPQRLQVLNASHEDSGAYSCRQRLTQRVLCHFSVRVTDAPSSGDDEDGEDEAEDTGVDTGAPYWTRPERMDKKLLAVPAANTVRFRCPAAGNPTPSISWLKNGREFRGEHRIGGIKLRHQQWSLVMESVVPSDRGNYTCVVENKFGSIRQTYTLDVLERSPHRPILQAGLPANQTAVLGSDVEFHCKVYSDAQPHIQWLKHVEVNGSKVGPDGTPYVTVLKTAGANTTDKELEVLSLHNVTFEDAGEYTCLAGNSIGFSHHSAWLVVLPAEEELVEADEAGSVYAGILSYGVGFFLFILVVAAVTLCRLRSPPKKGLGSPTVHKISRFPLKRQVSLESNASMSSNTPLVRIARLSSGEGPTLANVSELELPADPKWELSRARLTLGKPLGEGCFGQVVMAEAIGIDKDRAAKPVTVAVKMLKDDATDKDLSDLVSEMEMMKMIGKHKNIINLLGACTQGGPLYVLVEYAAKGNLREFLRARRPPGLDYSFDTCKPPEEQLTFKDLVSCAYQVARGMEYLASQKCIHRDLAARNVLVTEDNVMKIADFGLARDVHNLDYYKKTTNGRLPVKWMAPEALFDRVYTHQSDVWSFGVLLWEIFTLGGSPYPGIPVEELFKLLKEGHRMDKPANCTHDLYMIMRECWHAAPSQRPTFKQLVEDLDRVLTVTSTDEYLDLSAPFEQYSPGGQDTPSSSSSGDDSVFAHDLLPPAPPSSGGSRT

[9] = biological target: Fibroblast growth factor receptor 3 (Homo sapiens) (UniProt P22607); conditions: at 1 µM
[10] = biological target: Fibroblast growth factor receptor 4 (Homo sapiens) (UniProt P22455); conditions: at 0.1 µM
Sequence of Fibroblast growth factor receptor 4 (Homo sapiens) (P22455 22-802 limits assumed): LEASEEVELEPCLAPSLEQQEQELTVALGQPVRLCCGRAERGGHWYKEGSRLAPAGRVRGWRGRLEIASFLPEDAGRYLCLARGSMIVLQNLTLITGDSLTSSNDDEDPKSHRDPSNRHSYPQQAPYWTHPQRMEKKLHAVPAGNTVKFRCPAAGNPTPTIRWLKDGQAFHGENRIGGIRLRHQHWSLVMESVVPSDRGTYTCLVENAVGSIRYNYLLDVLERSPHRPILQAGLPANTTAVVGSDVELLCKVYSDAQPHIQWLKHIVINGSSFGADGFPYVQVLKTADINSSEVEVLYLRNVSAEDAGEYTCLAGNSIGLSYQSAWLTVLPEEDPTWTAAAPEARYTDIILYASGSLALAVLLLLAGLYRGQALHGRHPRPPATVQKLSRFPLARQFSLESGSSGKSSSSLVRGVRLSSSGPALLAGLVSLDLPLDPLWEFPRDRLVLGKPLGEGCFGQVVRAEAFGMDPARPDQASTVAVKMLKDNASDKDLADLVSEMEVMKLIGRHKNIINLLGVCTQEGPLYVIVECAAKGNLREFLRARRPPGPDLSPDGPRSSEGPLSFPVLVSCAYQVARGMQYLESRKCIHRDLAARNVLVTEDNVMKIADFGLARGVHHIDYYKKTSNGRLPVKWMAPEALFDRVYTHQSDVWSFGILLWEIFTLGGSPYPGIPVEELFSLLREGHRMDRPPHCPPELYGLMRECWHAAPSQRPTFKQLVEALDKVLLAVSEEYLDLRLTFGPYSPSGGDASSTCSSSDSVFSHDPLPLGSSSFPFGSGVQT

[11] = biological target: Fibroblast growth factor receptor 4 (Homo sapiens) (UniProt P22455); conditions: at 1 µM
[12] = biological target: Tyrosine-protein kinase Fgr (Homo sapiens) (UniProt P09769); conditions: at 0.1 µM
Sequence of Tyrosine-protein kinase Fgr (Homo sapiens) (P09769 2-529 limits assumed): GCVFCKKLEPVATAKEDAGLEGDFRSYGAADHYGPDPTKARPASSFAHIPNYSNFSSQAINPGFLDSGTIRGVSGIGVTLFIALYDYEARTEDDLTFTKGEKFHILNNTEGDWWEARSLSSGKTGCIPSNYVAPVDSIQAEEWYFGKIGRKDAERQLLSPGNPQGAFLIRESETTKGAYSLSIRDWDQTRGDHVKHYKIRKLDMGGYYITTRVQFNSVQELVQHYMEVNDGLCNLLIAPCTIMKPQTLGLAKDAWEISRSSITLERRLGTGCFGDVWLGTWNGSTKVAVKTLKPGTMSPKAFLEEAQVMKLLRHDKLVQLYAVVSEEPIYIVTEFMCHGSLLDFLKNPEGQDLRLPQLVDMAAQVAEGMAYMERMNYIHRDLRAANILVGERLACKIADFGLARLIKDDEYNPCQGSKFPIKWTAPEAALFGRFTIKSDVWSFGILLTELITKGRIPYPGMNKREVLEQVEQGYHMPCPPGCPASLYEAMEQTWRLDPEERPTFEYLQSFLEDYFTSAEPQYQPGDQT

[13] = biological target: Tyrosine-protein kinase Fgr (Homo sapiens) (UniProt P09769); conditions: at 1 µM
[14] = biological target: Vascular endothelial growth factor receptor 1 (Homo sapiens) (UniProt P17948); conditions: at 0.1 µM
[15] = biological target: Vascular endothelial growth factor receptor 1 (Homo sapiens) (UniProt P17948); conditions: at 1 µM
[16] = biological target: Receptor-type tyrosine-protein kinase FLT3 (Homo sapiens) (UniProt P36888); conditions: at 0.1 µM
[17] = biological target: Receptor-type tyrosine-protein kinase FLT3 (Homo sapiens) (UniProt P36888); conditions: at 1 µM
[18] = system: T1, Receptor-type tyrosine-protein kinase FLT3 (Homo sapiens), P36888 [D835Y]; conditions: at 0.1 µM
T1 sequence (whole entry): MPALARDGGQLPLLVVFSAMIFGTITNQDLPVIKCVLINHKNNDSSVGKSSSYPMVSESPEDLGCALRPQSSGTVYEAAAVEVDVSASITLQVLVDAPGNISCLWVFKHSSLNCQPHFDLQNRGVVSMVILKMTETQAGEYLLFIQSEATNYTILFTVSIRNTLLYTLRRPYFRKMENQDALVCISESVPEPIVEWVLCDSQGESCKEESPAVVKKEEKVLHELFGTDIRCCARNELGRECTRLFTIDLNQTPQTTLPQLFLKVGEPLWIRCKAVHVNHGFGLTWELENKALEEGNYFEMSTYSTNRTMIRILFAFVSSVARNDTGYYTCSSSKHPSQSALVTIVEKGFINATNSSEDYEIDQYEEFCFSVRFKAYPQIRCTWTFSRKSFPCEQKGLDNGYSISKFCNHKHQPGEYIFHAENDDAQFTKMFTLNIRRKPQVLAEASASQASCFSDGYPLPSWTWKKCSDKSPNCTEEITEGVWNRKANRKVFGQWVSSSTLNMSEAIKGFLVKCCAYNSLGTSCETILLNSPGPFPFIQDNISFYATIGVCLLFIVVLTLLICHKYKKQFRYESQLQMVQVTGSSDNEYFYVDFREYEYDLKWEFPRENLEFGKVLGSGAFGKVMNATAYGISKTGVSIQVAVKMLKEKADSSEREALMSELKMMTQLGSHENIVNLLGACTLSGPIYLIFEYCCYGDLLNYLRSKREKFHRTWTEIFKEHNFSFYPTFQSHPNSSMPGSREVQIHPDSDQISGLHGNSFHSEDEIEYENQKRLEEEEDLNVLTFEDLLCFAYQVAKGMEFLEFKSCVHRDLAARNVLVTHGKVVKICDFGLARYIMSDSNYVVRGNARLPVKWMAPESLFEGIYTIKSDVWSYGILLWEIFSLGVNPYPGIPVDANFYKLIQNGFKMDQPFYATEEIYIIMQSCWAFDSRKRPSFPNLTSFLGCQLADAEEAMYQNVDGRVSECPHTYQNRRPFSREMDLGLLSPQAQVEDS

[19] = biological target: Non-receptor tyrosine-protein kinase TYK2 (Homo sapiens) (UniProt P29597); conditions: at 1 µM;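 further: values are mean percent inhibition of TYK2 kinase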
Sequence of Non-receptor tyrosine-protein kinase TYK2 (Homo sapiens) (P29597 whole entry): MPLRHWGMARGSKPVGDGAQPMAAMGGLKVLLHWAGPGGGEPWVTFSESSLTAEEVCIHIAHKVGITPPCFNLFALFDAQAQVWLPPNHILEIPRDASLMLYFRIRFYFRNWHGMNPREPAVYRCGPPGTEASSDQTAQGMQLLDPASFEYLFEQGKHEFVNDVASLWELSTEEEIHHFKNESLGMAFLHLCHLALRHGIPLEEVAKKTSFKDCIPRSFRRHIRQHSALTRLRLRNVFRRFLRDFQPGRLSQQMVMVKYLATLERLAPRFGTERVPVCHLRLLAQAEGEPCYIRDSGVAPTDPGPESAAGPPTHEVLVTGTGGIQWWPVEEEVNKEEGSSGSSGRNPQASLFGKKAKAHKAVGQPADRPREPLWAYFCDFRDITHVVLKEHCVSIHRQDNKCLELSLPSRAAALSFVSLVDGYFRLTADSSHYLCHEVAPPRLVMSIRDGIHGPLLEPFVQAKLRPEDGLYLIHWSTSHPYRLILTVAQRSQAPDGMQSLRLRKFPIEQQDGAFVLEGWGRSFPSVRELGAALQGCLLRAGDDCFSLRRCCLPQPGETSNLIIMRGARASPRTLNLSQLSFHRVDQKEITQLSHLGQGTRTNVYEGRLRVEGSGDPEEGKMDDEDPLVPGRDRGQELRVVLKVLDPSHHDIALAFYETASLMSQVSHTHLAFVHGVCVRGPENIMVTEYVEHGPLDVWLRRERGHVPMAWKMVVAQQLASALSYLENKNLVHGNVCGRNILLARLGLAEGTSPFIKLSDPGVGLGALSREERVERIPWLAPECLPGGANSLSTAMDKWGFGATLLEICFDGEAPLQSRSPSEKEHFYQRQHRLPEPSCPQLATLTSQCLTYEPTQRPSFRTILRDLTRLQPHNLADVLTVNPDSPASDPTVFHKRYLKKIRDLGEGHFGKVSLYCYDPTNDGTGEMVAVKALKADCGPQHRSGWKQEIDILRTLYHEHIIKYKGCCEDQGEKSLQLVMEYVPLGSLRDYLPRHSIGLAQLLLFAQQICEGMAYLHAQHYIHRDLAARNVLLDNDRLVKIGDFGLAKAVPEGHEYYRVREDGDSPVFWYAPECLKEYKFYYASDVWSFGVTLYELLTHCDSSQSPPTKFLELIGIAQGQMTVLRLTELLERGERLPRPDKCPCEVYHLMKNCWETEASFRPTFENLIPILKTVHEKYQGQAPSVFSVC

[20] = biological target: T2, Tyrosine-protein kinase receptor TYRO3 (Homo sapiens) (UniProt Q06418); conditions: at 0.1 µM;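 further: reported percentages are averaged inhibition values of TYRO3 kinase activity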
T2 sequence (whole entry): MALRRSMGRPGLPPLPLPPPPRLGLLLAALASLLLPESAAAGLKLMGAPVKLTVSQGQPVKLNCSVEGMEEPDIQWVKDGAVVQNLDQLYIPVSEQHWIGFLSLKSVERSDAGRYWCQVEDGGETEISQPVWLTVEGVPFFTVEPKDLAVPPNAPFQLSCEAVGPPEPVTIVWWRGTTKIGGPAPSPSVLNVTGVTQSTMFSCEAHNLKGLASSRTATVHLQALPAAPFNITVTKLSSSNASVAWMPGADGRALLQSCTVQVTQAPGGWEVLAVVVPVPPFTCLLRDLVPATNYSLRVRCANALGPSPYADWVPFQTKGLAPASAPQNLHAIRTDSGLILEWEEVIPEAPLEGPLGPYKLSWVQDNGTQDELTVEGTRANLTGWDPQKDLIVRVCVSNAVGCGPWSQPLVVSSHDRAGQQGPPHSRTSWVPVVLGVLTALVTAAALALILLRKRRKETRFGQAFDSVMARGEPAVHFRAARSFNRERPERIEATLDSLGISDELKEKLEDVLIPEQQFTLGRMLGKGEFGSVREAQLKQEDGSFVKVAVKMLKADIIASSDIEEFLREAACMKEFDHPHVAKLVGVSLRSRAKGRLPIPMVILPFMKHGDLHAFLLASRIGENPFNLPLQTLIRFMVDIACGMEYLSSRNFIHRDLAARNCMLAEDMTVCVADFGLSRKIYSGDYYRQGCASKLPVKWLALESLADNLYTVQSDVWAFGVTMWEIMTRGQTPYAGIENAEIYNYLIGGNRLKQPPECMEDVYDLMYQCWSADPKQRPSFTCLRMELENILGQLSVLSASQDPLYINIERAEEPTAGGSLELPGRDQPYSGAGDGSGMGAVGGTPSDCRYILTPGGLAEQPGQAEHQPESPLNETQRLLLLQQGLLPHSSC

Sequence of Tyrosine-protein kinase Fes/Fps (Homo sapiens) (P07332 whole entry): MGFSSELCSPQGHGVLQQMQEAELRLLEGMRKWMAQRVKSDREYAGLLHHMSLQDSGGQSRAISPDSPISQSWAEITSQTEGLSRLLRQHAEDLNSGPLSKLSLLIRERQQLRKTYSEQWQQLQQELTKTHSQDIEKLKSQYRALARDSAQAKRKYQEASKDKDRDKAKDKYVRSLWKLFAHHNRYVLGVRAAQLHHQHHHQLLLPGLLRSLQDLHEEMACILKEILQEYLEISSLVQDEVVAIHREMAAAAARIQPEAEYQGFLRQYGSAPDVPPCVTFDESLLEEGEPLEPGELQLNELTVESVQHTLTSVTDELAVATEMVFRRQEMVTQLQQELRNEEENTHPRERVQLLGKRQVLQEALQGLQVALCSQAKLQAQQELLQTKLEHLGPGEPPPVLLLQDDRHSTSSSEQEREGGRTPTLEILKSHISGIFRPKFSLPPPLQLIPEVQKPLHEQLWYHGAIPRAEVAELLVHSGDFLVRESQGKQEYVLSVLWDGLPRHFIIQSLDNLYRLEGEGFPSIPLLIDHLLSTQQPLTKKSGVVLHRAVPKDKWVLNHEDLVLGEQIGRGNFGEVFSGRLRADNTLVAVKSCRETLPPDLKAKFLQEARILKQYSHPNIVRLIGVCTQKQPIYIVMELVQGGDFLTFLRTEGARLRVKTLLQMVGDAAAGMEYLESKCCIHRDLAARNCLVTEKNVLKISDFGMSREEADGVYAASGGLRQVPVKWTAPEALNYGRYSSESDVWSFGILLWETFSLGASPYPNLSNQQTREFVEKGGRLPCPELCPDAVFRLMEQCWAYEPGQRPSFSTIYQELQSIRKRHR

Structure (SMILES) | inhibition [1] | inhibition [2] | inhibition [3] | inhibition [4] | inhibition [5] | inhibition [6] | inhibition [7] | inhibition [8] | inhibition [9] | inhibition [10] | inhibition [11] | inhibition [12] | inhibition [13] | inhibition [14] | inhibition [15] | inhibition [16] | inhibition [17] | inhibition [18] | inhibition [19] | inhibition [20]
c1ccc(COc2ccc(Nc3ncnc4ccc(-c5ccco5)cc34)cc2)cc1 | 4.05% | 2.03% | 1.74% | -8.22% | -7.82% | 1.65% | 8.16% | 2.01% | 7.69% | 3.87% | 0.84% | 3.1% | 7.56% | -2.31% | -0.13% | 0.33% | 3.12% | -0.59% | -2.46% | 0.34%
O=S(=O)(CCNCc1ccc(-c2ccc3ncnc(Nc4ccc(OCc5cccc(F)c5)c(Cl)c4)c3c2)o1)c1ccccc1 | 4.93% | 4.42% | 4.26% | 3.65% | 8.42% | 7.23% | 11.6% | 7.36% | 6.93% | -5.68% | 1.88% | 2.78% | 5.07% | 2.06% | 4.7% | 5.79% | 4.97% | -2.76% | -2.79% | 1.84%
O=C(O[C@H]1CN[C@H](C#Cc2cc3ncnc(Nc4ccc(Cc5ccccc5)cc4)c3s2)C1)N1CCOCC1 | -0.65% | 1.87% | 1.71% | 1.97% | 2.47% | 2.52% | 1.51% | 1.73% | 0.73% | 4.79% | 0.95% | 5.25% | 20.8% | -0.12% | 2.35% | -1.61% | 0.34% | 5.18% | -3.27% | 0.99%
COC(=O)Nc1nc2ccc(S(=O)(=O)c3ccc(NC(=O)Nc4cc(C(F)(F)F)ccc4F)cc3)cc2[nH]1 | 2.04% | 2.47% | 2.5% | 3.55% | 2.11% | 2.63% | 7.81% | 4.85% | 4.38% | -1.95% | 0.83% | 0.25% | 6.79% | 0.68% | -0.67% | -0.31% | 3.96% | -2.76% | 0.09% | 0.25%
CN1CCC(n2cnc(-c3ccc(F)cc3)c2-c2ccnc(Nc3ccccc3)n2)CC1 | 4.62% | 2.34% | 3.11% | 1.2% | -0.76% | 2.32% | 4.35% | 4.39% | 0.24% | 0.09% | 1.8% | 11.5% | 33.7% | 0.12% | 3.33% | 0.8% | 1.93% | -1.9% | 0.82% | 2.41%
Nc1nc(-c2cccc(Cl)c2)c(-c2ccc3ncccc3n2)s1 | 3.32% | 3.08% | 4.47% | 3.71% | 7.27% | 5.51% | 7.42% | 4.38% | 8.26% | -1.18% | 2.06% | 4.53% | 4.6% | 0.88% | 3.45% | 2.09% | 2% | -4.43% | -0.72% | 3.62%
N#Cc1c(NC(=O)CN2CCOCC2)sc2c1CCCC2 | 9.05% | 3.37% | 6.23% | 4.57% | 3.5% | 3.03% | 7.88% | 3.63% | 6.45% | -0.36% | 2.81% | 2.52% | 4.31% | 0.23% | 4.24% | 1.8% | 4.78% | 0.3% | -0.83% | 2.15%
COc1cc2c(cc1Nc1nc(Nc3ccsc3C(N)=O)c3cc[nH]c3n1)N(C(=O)CN(C)C)CCC2(C)C | 94.8% | 76.5% | 79.4% | 7.38% | 4.2% | 5.74% | 13.5% | 9.36% | 7.81% | -6.03% | 4.78% | 1.11% | 6.75% | 1.44% | 1.83% | 4.2% | 13% | 0.35% | -1.34% | 3.88%
CCn1cc(-c2ccnc3[nH]ccc23)c(-c2cccc(NC(=O)Nc3ccc(OCc4ccccc4)cc3)c2)n1 | 5.87% | 0.81% | 2.87% | -0.96% | -2.55% | -0.49% | 0.34% | -0.88% | 0.39% | -0.55% | 3.27% | 7.42% | 34.1% | -3.05% | 2.9% | -1.9% | -2.19% | -9.12% | 0.52% | 0.03%
COC(=O)Nc1nc2ccc(Oc3ccc(NC(=O)Nc4cccc(Cl)c4)cc3)cc2[nH]1 | 2.41% | 1.11% | 0.57% | 2.31% | 9.33% | 2.67% | 2.53% | 2.97% | 2.72% | 0.5% | -0.03% | 2.28% | 4.23% | 28.6% | 56.8% | 21.1% | 57.2% | -4.92% | -0.96% | 3.45%
CCNC(=O)O[C@H]1CN[C@H](C#Cc2cc3ncnc(Nc4ccc(OCc5cccc(F)c5)c(Cl)c4)c3s2)C1 | -0.34% | 2.67% | 3.23% | 3.91% | 4.51% | 2.71% | 4.31% | 4.87% | 4.14% | 1.14% | -0.06% | 1.28% | 1.88% | 2.51% | 1.26% | 2.06% | 2.34% | 3.08% | -3.06% | 2.91%
COc1cc2ncn(-c3cc(OCc4ccccc4C(F)(F)F)c(C(=O)N(C)C)s3)c2cc1OC | 3.02% | 0.2% | 0.64% | -1.23% | 10.3% | 2.76% | 20.8% | 1.53% | 8.98% | -1.7% | 2.15% | 0.95% | 6.42% | -0.21% | 6.59% | -1.41% | 0.81% | -1.94% | 1.47% | 0.67%
NS(=O)(=O)c1ccc(Nc2ncc(-c3ccccc3)o2)cc1 | 4.95% | 2.8% | 4.88% | 6.58% | 8.69% | 7.74% | 16.1% | 7.08% | 11.2% | 2.06% | 1.97% | 2.45% | 10.1% | 4.95% | 13.1% | 35.3% | 78.8% | 8.41% | 2.33% | 3.59%
